# Experimental data published in PubChem BioAssay (Tox21).
# Results filed as inconclusive are left out. A number with no mark means an inactive call. Calls of active or inactive are those of the source. Calls come from the whole dose curve; as a rule, active = well fitted inhibition curve with a large enough effect in the repeat runs; inconclusive = weak or mixed curves; inactive = no such curve, though single readings can be large or run the other way.
# Biological target: Estrogen receptor (Homo sapiens) (UniProt P03372)
# Assay: qHTS assay to identify small molecule antagonists of the estrogen receptor alpha (ER-alpha) signaling pathway using the BG1 cell line in the presence of 0.1 nM 17-beta-estradiol (AID 1259244); note: nearly all actives have a fitted effect of over 50% in size
# Details: VM7Luc4E2 (BG1) ERE-luciferase, antagonist mode, 0.1 nM E2, 22 h; series mostly up to 92.4 µM; activity change, negative = inhibition: at the top concentration
# Source text: National Center for Advancing Translational Sciences [NCATS]
# NIH Chemical Genomics Center [NCGC]
# U.S. Environmental Protection Agency [EPA]
# National Institutes of Environmental Health Sciences [NIEHS]
# National Toxicology Program [NTP]
# U.S. Food and Drug Administration [FDA]
# Estrogen receptor (ER), a member of the nuclear hormone receptor plays an important role in development, metabolic homeostasis and reproduction. Two subtypes of ER, ER-alpha and ER-beta, have similar expression patterns with some uniqueness in both types. Endocrine disrupting chemicals (EDCs) and their interactions with steroid hormone receptors like ER causes disruption of normal endocrine function. Therefore, it is important to understand the effect of environmental chemicals in ER signaling pathway. For identifying ER antagonists, VM7Luc4E2 cell line was used to screen against Tox21 compound libraries.
# VM7Luc4E2 cell line (provided by Denison MS, University of California) endogenously express full-length ER-alpha and is stably transfected with a plasmid containing four estrogen responsive elements (ERE) upstream of a luciferase reporter gene. The current screening for identification of ER-alpha inhibitors against Tox21 compound libraries used lower concentration (0.1 nM) of 17beta-Estradiol as a stimulator.
# Tox21 Assay Protocol Summary:
# VM7Luc4E2 cells were cultured in phenol red free assay medium containing 10% charcoal stripped FBS for 5 days prior to the assay. The cells were dispensed at 4,000 cells/well in 4 uL of assay medium into white wall/solid-bottom 1536-well plates (Corning Life Sciences, Corning, NY) using a Multidrop Combi (ThermoFisher Scientific, Waltham, MA) dispenser. After the assay plates were incubated at 37C and 5% CO2 for 24 hr, 23 nL of compounds dissolved in DMSO, positive controls or DMSO only was transferred to the assay plates by a Pintool station (Kalypsys, San Diego, CA). The transfer of compounds was followed by the addition of 1 uL of 0.1 nM (final concentration) agonist (17beta-Estradiol)/assay medium using a Flying Reagent Dispenser (FRD, Aurora Discovery, San Diego, CA). The plates were incubated at 37C and 5% CO2 for 22 hr. For luciferase reporter gene assay, 4 uL of ONE-Glo reagent (Promega Corporation, Madison, WI) was added to each well using the FRD and after 30 min incubation at room temperature luminescence intensity was measured using ViewLux plate reader (PerkinElmer, Shelton, CT).
# % is set by controls: 0 for no effect and ±100 for the full control effect.
# Chain of Estrogen receptor (Homo sapiens) (P03372 whole entry, looked up): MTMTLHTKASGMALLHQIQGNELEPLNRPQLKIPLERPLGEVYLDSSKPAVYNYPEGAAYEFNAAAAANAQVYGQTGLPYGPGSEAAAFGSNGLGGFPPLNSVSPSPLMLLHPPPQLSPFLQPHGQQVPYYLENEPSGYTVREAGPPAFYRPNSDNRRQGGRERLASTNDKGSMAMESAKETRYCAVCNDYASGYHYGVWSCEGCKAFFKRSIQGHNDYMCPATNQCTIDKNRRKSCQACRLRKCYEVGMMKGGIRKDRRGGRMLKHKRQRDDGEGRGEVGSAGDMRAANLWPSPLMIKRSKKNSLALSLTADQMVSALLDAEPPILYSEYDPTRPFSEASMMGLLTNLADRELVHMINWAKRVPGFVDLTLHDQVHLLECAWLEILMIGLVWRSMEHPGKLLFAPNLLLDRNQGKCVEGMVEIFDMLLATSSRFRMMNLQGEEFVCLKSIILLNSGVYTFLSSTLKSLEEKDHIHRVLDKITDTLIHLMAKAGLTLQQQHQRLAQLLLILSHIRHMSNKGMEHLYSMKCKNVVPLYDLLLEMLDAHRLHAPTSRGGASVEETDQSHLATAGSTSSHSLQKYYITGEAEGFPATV
SMILES,"activity change, negative = inhibition",Potency
OCC(Cl)CCl (stereo not given),0%,–
NC(=O)OCCCc1ccccc1,4.86% [at 42.5 µM],–
CCC(C)C(C)(COC(N)=O)COC(N)=O (stereo not given),6.75% [at 42.5 µM],–
Cc1ccc(S(=O)(=O)N[C@@H](CCCCN)C(=O)CCl)cc1,0.577% [at 42.5 µM],–
C/C(=N\NC(=O)Nc1cc(F)cc(F)c1)c1ncccc1C(=O)O,–,inactive
CCOP(=S)(OCC)SCCl,6.82%,–
CCc1ccc(C2CCNCC2)cc1,1.9% [at 42.5 µM],–
NC(=O)CS(=O)C(c1ccccc1)c1ccccc1 (stereo not given),5.59% [at 42.5 µM],–
C[C@H](CN1CCOCC1)C(C(=O)N1CCCC1)(c1ccccc1)c1ccccc1,-20.5%,–
CCC(C(N)=O)N1CCCC1=O (stereo not given),10.9% [at 42.5 µM],–
N[C@@H](Cc1ccc(Oc2cc(I)c(O)c(I)c2)c(I)c1)C(=O)O,-4.82% [at 42.5 µM],–
O=C(CCl)NCO,3.89%,–
Cc1cccc2sc3nncn3c12,1.87%,–
COP(=O)(O)OC,-9.26%,–
CC[C@@H](CO)NC(=O)[C@@H]1C=C2c3cccc4[nH]cc(c34)C[C@H]2N(C)C1,3.71% [at 42.5 µM],–
N#CN=C1SCCN1Cc1ccc(Cl)nc1,3.48%,–
NNC(N)=O,0%,–
ClCC1CO1 (stereo not given),-12.1%,–
CN(C)CCc1c[nH]c2cccc(OP(=O)(O)O)c12,-3.35%,–
O=C(NC(O)C(Cl)(Cl)Cl)NC(O)C(Cl)(Cl)Cl (stereo not given),0.906% [at 42.5 µM],–

SMILES,"activity change, negative = inhibition",Potency
O=C(Cl)C(Cl)Cl,1.68%,–
Nc1c(Cl)c(F)nc(OCC(=O)O)c1Cl,3.38%,–
CC(C)(C1CCC(O)CC1)C1CCC(O)CC1 (stereo not given),-22.9%,–
O=C(Cl)c1ccccc1,2.45%,–
COc1ccc(CN2CCNCC2)c(OC)c1OC,8.39% [at 42.5 µM],–
COc1cccc([C@@]2(O)CCCC[C@@H]2CN(C)C)c1,6.69% [at 42.5 µM],–
CCCCOC(C)=O,16.8%,–
CN(C)C1CCCCC1,6.35%,–
CCC1(CC)C(=O)C=CNC1=O,-5.72% [at 42.5 µM],–
O=CCCl,3.5%,–
CCNP(=S)(OC)O/C(C)=C/C(=O)OC(C)C (stereo not given),-7.11%,–
BrCc1ccc(Br)cc1,-0.767%,–
CC[C@@H](CO)NC(=O)[C@@H]1C=C2c3cccc4c3c(cn4C)C[C@H]2N(C)C1,-0.476% [at 42.5 µM],–
O=C(Cl)C(Cl)(Cl)Cl,-6.5%,–
c1cncc([C@@H]2CCCCN2)c1,12.7%,–
COc1ccccc1OC,1.92%,–
O=C(Cl)OCc1ccccc1,-7.64%,–
CCOC(=O)C(Cl)Cc1cc(-n2nc(C)n(C(F)F)c2=O)c(F)cc1Cl (stereo not given),-7.42%,–
CCSC(=O)Cl,21.6%,–
COc1ccc(C=O)cc1O,1.46%,–
